In PubChem BioAssay (NCI) one finds growth data, which are given here for eight molecules.

Among the test systems are HCT-15 colon; HT29 colon; SNB-75 CNS; SNB-19 CNS; U251 CNS; SK-MEL-5 melanoma; UACC-62 melanoma; LOX IMVI melanoma; SK-MEL-2 melanoma; EKVX NSCLC; SN12C renal; UO-31 renal; TK-10 renal; ACHN renal; CAKI-1 renal; A498 renal; CCRF-CEM leukemia; MOLT-4 leukemia; PC-3 prostate; SK-MEL-28 melanoma.
Holding throughout (assay): NCI-60 one-dose screen, 48 h (100 = growth as untreated, 0 = no growth, -100 = all killed)
Conditions in all cases: 10 µM unless noted

SMILES strings stand for the structures. About 83,000 compounds went through this panel and 20% of them were active in at least one assay; those are over-represented in the sample as a whole.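 Negative percent growth values reflect cell death: -40 means 40% of the cells present at the start died, and -100 means all died.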 A number with no mark means an inactive call. Active and inactive are the calls of the source. Rule for the calls: active = growth percent below 10; inactive = the rest.

Regarding `O=C1/C(=C/C=C/c2ccco2)SC(=S)N1Cc1ccccc1`, the growth was 65% in the experiment on HCT-15 colon; 110% in the experiment with HT29 colon; 84.7% in the experiment on SNB-75 CNS; 89.2% in the experiment with SNB-19 CNS; 92.3% in the experiment with U251 CNS; 98.8% in the experiment with SK-MEL-5 melanoma. For the same molecule, the growth in the experiment on UACC-62 melanoma is 82.1%; in the experiment with LOX IMVI melanoma it was 96.4%; with SK-MEL-2 melanoma it was 102%; in the experiment on EKVX NSCLC it was 98%; in the experiment on SN12C renal, 99.2%; in the experiment with UO-31 renal, 83.9%. For the same molecule, the growth with TK-10 renal was 124%; in the experiment on ACHN renal, 104%; in the experiment with CAKI-1 renal, 81%; in the experiment with A498 renal, 88.9%; in the experiment on CCRF-CEM leukemia, 93.5%; in the experiment on MOLT-4 leukemia, 96.4%.

Take `CCN(CC)c1ccc(/C=N/NC(=O)c2ccc(S(N)(=O)=O)cc2)c(O)c1`: the growth with HCT-15 colon was 20.9%; in the experiment with HT29 colon it was 25.4%; in the experiment on SNB-75 CNS, 47.8%; in the experiment with SNB-19 CNS, 29.9%; in the experiment on U251 CNS it was 20.8%; with PC-3 prostate it was 34.9%. In addition, the growth was -7.45% (active) in the experiment with SK-MEL-5 melanoma; -3.75% (active) in the experiment with UACC-62 melanoma; 47.2% with SK-MEL-2 melanoma; 15.9% with EKVX NSCLC; 28.3% in the experiment on SN12C renal; 7.5% (active) with UO-31 renal. Also, the growth is 37.4% in the experiment on TK-10 renal; 14.8% in the experiment on ACHN renal; 22.1% in the experiment on CAKI-1 renal; 24% in the experiment on A498 renal; 9.4% (active) with CCRF-CEM leukemia; 11.2% in the experiment on MOLT-4 leukemia.

For the molecule `CN1CCN(c2ccc(Nc3nc(NCCCNS(=O)(=O)c4ccccc4)c4sccc4n3)cc2)CC1`, the growth in the experiment with HCT-15 colon was 27.2%; in the experiment with HT29 colon, -26.7% (active); with SNB-75 CNS, 89.3%; in the experiment with SNB-19 CNS, 56.6%; with U251 CNS it was 13.2%; in the experiment on SK-MEL-5 melanoma, 24.9%. For the same molecule, the growth with UACC-62 melanoma was 13.2%; in the experiment on LOX IMVI melanoma, -22.2% (active); in the experiment with SK-MEL-28 melanoma it was -24.3% (active); in the experiment on SK-MEL-2 melanoma, 106%; in the experiment on EKVX NSCLC, 97.6%; with SN12C renal, 72.7%. In addition, the growth with UO-31 renal was 69.2%; in the experiment on TK-10 renal, 145%; in the experiment with ACHN renal, 20.2%; in the experiment with CAKI-1 renal, 30.8%; in the experiment with CCRF-CEM leukemia, 37.9%; with MOLT-4 leukemia it was 26%.

Regarding `O=c1nc(Nc2ccc([N+](=O)[O-])cc2O)sc2ccccc12`, the growth with HCT-15 colon was 26.6%; in the experiment with HT29 colon it was 81.7%; in the experiment on SNB-75 CNS it was -11.7% (active); with SNB-19 CNS it was 28.7%; with U251 CNS, 36.8%; with SK-MEL-5 melanoma, 21%. The growth in the experiment on UACC-62 melanoma is 15.2%; with LOX IMVI melanoma, 41.2%; with SK-MEL-28 melanoma it was 50.8%; in the experiment on SK-MEL-2 melanoma, 39.4%; with EKVX NSCLC, 38%; with SN12C renal, 34.5%. The growth in the experiment on UO-31 renal was 35.8%; with TK-10 renal it was 82%; with ACHN renal, 43.5%; in the experiment on CAKI-1 renal, 33%; with A498 renal, -7.49% (active); with CCRF-CEM leukemia, 16.6%. Besides, the growth with MOLT-4 leukemia is 31.1%.

Take `O=C(CCCCCC/C=C\c1csc(Br)n1)NO`: the growth in the experiment with HCT-15 colon is 90.9%; in the experiment with HT29 colon, 84.5%; in the experiment on SNB-75 CNS, 64.8%; with SNB-19 CNS, 97%; in the experiment with U251 CNS, 91.4%; in the experiment on SK-MEL-5 melanoma it was 97.1%. Further, the growth is 74.5% with UACC-62 melanoma; 70.1% in the experiment with LOX IMVI melanoma; 92.4% with SK-MEL-28 melanoma; 101% with SK-MEL-2 melanoma; 94% with EKVX NSCLC; 98.2% with SN12C renal. Moreover, the growth in the experiment on UO-31 renal is 60.6%; with TK-10 renal, 59.4%; in the experiment on ACHN renal it was 82.8%; in the experiment with CAKI-1 renal, 78.7%; in the experiment with A498 renal it was 87.1%; in the experiment with CCRF-CEM leukemia, 52.7%. The growth in the experiment on MOLT-4 leukemia is 63.7%.

`Cc1cc2nc(C(Cl)Cl)nc(-c3ccc(S(=O)(=O)N(C)C)cc3)n2n1`: the growth is 5.58% (active) in the experiment on HCT-15 colon; 18% in the experiment with HT29 colon; 55.5% in the experiment on SNB-75 CNS; 58.4% in the experiment with SNB-19 CNS; 39.2% in the experiment with U251 CNS; 80.3% with SK-MEL-5 melanoma. Also, the growth was 68.5% in the experiment on UACC-62 melanoma; 17.7% with LOX IMVI melanoma; 59.3% in the experiment on SK-MEL-28 melanoma; 93% in the experiment with SK-MEL-2 melanoma; 48.7% with EKVX NSCLC; 55% in the experiment with SN12C renal. Also, the growth in the experiment with UO-31 renal was 65.7%; in the experiment with TK-10 renal it was 85%; with ACHN renal, 25.2%; in the experiment with CAKI-1 renal it was 45%; in the experiment on A498 renal it was 90.9%; with CCRF-CEM leukemia, 40.8%. Also, the growth with MOLT-4 leukemia is 28.4%.

In the case of `Cc1ccc(NC(=O)Nc2nc3ccc([N+](=O)[O-])cc3s2)cc1`, the growth in the experiment on HCT-15 colon is 7.79% (active); with HT29 colon, 11.7%; in the experiment on SNB-75 CNS it was 1.44% (active); in the experiment with SNB-19 CNS it was 11.3%; in the experiment with U251 CNS, 4.96% (active); in the experiment on SK-MEL-5 melanoma, -55% (active). Moreover, the growth was 9.49% (active) with UACC-62 melanoma; 11.6% with LOX IMVI melanoma; 14.8% in the experiment on SK-MEL-28 melanoma; -15.2% (active) with SK-MEL-2 melanoma; 4.01% (active) in the experiment with EKVX NSCLC; 3.41% (active) with SN12C renal. Besides, the growth is 6.85% (active) in the experiment with UO-31 renal; 4.02% (active) with TK-10 renal; 1.63% (active) in the experiment with ACHN renal; -23.2% (active) with CAKI-1 renal; -34.8% (active) in the experiment on A498 renal; 14.2% in the experiment on CCRF-CEM leukemia. In the experiment on MOLT-4 leukemia, the growth was 17.2%.

Consider `CC(=O)c1c([Si](C)(C)C)c2cc(C#N)ccn2c1C(=O)c1ccc(Br)cc1`, for which the growth is 85.1% in the experiment with HCT-15 colon; 67.8% in the experiment on HT29 colon; 95.1% in the experiment with SNB-75 CNS; 86.9% in the experiment with SNB-19 CNS; 93.2% in the experiment on U251 CNS; 91.2% with SK-MEL-5 melanoma. The growth in the experiment with UACC-62 melanoma was 74.9%; with LOX IMVI melanoma, 99.6%; in the experiment on SK-MEL-28 melanoma, 92.1%; in the experiment on SK-MEL-2 melanoma, 89.4%; in the experiment with EKVX NSCLC, 86.9%; in the experiment with SN12C renal, 96.6%. Moreover, the growth was 77.2% with UO-31 renal; 98% with TK-10 renal; 82.1% in the experiment on ACHN renal; 52% in the experiment on CAKI-1 renal; 78.9% in the experiment with A498 renal; 91.8% in the experiment on CCRF-CEM leukemia. The growth with MOLT-4 leukemia was 85.3%.
